According to ChEMBL document CHEMBL4513216, “Probing the Open Global Health Chemical Diversity Library for Multistage-Active Starting Points for Next-Generation Antimalarials” (ACS Infect Dis, 2020):
Hit rate of the full screen: of about 69,000 compounds, about 8,600 (12%) showed an effect of 50% or more. For the sample, strong results were picked, then their nearest neighbours and some compounds at random.

Test system: Plasmodium berghei
Assay: Screen against P. berghei liver stage (PbLuc), transformed with Luciferase, at 10uM
Type: functional, HepG2
Conditions: tested at 10 uM

| SMILES | INHIBITION [%] |
| --- | --- |
| CCOC(=O)N1CCN(c2nc(N)c3ccccc3n2)CC1 | -90.8 |
| O[C@]12CCNC[C@H]1CN(c1ccnc3ccccc13)CC2 | 56.7 |
| CCS(=O)(=O)N1CC[C@@H]2[C@H](CC1)N(CC(C)C)CCS2(=O)=O | -34.6 |
| Cc1ccc(CN(Cc2ccccn2)C(=O)CCC2CCCN(C)C2)s1 (configuration not stated) | 49 |
| O=C(CC1CCN(CCc2ccccc2)CC1)NC1CCOCC1 | 25.8 |
| Cc1ccc(CN2CCN(C(=O)c3ccc(CO)cc3)C(C)C2=O)cc1 (configuration not stated) | 60.3 |
| COCc1nc(CNc2cccc(-c3nc(C)c(C)o3)c2)cs1 | 65.3 |
| Cc1nc(O)cc(CN2C[C@H](NC(=O)C3CCC3)[C@@H](C3CC3)C2)n1 | 18.9 |
| COc1cc(CN2CCCC2)ccc1OC12CCCN(CC1)C2 (configuration not stated) | -14.7 |
| Cc1nc(CO[C@H]2CN(C(=O)c3cnoc3C)[C@@H]3COC[C@H]23)cs1 | 24.9 |
| CC(Cn1cccn1)NC(=O)N1CCCN(Cc2cccs2)CC1 (configuration not stated) | 14.4 |
| N#Cc1ccc(C(=O)NS(=O)(=O)c2ccc(C#N)c(Cl)c2)cc1 | 57.2 |
| CN(CC(=O)N1CCc2[nH]c3ccccc3c2C1)CC1OCCO1 | 22.9 |
| CCN1CC2(CC1=O)CN(C(=O)C(C)C)CCN(S(=O)(=O)CC)C2 (configuration not stated) | 52.3 |
| CNC(=O)c1cc(C)n(-c2cccc(OC)c2)c1C | -3.2 |
| O=C(O)C1(Cc2ccccc2Cl)CCN(c2ncnc3[nH]ccc23)CC1 | 43.3 |
| Cc1cc(CN(C)C(=O)c2ccc(Cl)c(N3CCCC3=O)c2)no1 | -11.4 |
| CCc1nccn1C1CCCN(C(=O)c2cncn2-c2ccccc2)C1 (configuration not stated) | 32.45 |
| CCn1cc(S(=O)(=O)N2CCCCCC2c2cc(C)no2)cn1 (configuration not stated) | -7.66 |
| Cc1cc(C)cc(NC(=O)Nc2c(O)c3ccccc3oc2=O)c1 | 59.8 |
| CCN(C)c1ncc2c(c1C(=O)O)CCN(C1CCOC1)C2 (configuration not stated) | 33.4 |
| O=C(Nc1ccc(I)cc1C(=O)NCCN1CCOCC1)c1cccs1 | 25.4 |

| SMILES | INHIBITION [%] |
| --- | --- |
| CCOc1ccccc1CN(C)C(C)c1nc(-c2cccnc2)no1 (configuration not stated) | 24.2 |
| C[C@@H]1CN(C(=O)CCN2CCOCC2)CC[C@]1(C)O | 55 |
| O=S(=O)(C1CC1)N1CCO[C@H]2[C@H](OCCN3CCCC3)CC[C@@H]21 | -9.67 |
| Cc1ccc(-c2cc(C)nc(C3CCCN3S(C)(=O)=O)n2)cc1 (configuration not stated) | -70.8 |
| CC(C)(C)c1nc(CN(Cc2cccs2)C2CCS(=O)(=O)C2)cs1 (configuration not stated) | 59.4 |
| c1cnc(N2CCC(OCC3CCCCO3)CC2)nc1 (configuration not stated) | 31.1 |
| O=C(CSc1nc2c(cnn2CCO)c(=O)[nH]1)NC1CCCCC1 | 39.2 |
| CN1CCN(C(=O)N2C[C@@H]3CC[C@H]2CN(Cc2ccccc2)C3)CC1 | 30.9 |
| Cc1ncsc1COC(=O)c1cccc2c1OCCO2 | 77.9 |
| Cn1ccnc1CN1CCOC(Cn2cccn2)C1 (configuration not stated) | 7.08 |
| Cc1nc(CN2CCO[C@H]3[C@H](OCC(=O)N(C)C)CC[C@@H]32)cs1 | 10.6 |
| Cc1nc(C)n(CC2CCCN(CC(=O)Nc3nncs3)C2)n1 (configuration not stated) | 12.4 |
| Cc1cc(CN2C[C@@H]3CC[C@H]2CN(Cc2c(C)noc2C)C3)ccc1F | -63.6 |
| C1CC(CO[C@@H]2CC[C@H]3[C@H]2OCCN3CC2CCOCC2)CCO1 | 7.31 |
| CC(=O)NC1CCN(C(=O)Nc2cccc(SC(F)F)c2)CC1 | 27.9 |
| Cn1nccc1-c1ccc2nc(C3CCN(CC4CC4)CC3)nn2c1 | 38.2 |
| CC(C)n1cc(C(=O)NCCCc2csc(N)n2)cn1 | 69.1 |
| CCOc1ccc(C(=O)N(C)C)cc1NC(=O)c1ccsc1 | -20.7 |
| Cc1nc(CN2CCN(c3ncnc4ccccc34)CC2)no1 | 94.1 |
| O=C(Nc1cccnc1)[C@@H]1C[C@H]2OCC[C@H]2N(Cc2ccsc2)C1 | -2.84 |
| c1ccc(CNc2nc(N3CCOCC3)nc3nccnc23)cc1 | 30.7 |
| CSCCC(NC(N)=O)C(=O)Nc1ccc(-n2cccn2)nc1 (configuration not stated) | 1.79 |

| SMILES | INHIBITION [%] |
| --- | --- |
| CCc1noc(CCC(=O)N2CCC(c3ccn[nH]3)C2)n1 (configuration not stated) | 10.97 |
| COc1ncccc1CN1CCC2[C@H]1CCN2CCN(C)C (some centres not stated) | -20.1 |
| CCC(O)CN1CCN(C(=O)CCc2c(C)noc2Cl)CC1 (configuration not stated) | 25.1 |
| CCOc1ccc(Oc2cc(CN)ccn2)cc1 | -5.69 |
| Cc1ccc2oc(C(=O)N3CCCC(n4ccnc4C)C3)cc2n1 (configuration not stated) | 20.33 |
| C1CC(c2noc(C3CC3)n2)N(Cc2nc(C3CC3)no2)C1 (configuration not stated) | 2.3 |
| O=C(C1CCCO1)N1CCc2onc(-c3ccc(Cl)cc3)c2C1 (configuration not stated) | 59.1 |
| c1csc(N2CCN(c3ncnc4sccc34)CC2)n1 | 38.5 |
| COc1ccc(C[C@H]2CNCC[C@H]2OC)cc1 | 1.34 |
| CC(C)c1cc(NCC(O)CO)n2nccc2n1 (configuration not stated) | 36.8 |
| CN(C)C(=O)COC[C@]12COC[C@H]1CN(C1CCCC1)C2 | 56.6 |
| CN(C)CC(=O)N1CCc2ncnc(-c3ccsc3)c2CC1 | 70.4 |
| CCC(CO)N(Cc1cccc(-n2cccn2)c1)Cc1ccccn1 (configuration not stated) | 25.5 |
| O=C([C@H]1COC[C@H]2CN(CC3CCCC3)C[C@H]21)N1CCOCC1 | 11.3 |
| CC(C)n1cnc2c1C(C(=O)N1CCOCC1)N(CC1CC1)CC2 (configuration not stated) | -49.1 |
| CC(C)c1n[nH]c(C2CN(CCc3cccs3)CCO2)n1 (configuration not stated) | -21.9 |
| O=C(c1ncccn1)N1C[C@H]2CCC[C@@]2(COCC2CCOCC2)C1 | 0 |
| COCCCN(Cc1cnc(-c2ccccn2)nc1)C1CCN(C)CC1 | 23.9 |
| O=C(CCC(F)(F)F)N1CCCC2(CCC(=O)N(CC3CC3)C2)C1 (configuration not stated) | 59.4 |
| Cc1nc(C)n(C2CCCN(C(=O)CCc3cscn3)C2)n1 (configuration not stated) | 37.9 |
| CCN(Cc1ccncc1)CC1(C)Cc2c(N)nc(N)nc2O1 (configuration not stated) | 14.27 |
| Cc1noc([C@H]2COC[C@H]3CN(C(=O)Cc4ccsc4)C[C@H]32)n1 | -32 |

| SMILES | INHIBITION [%] |
| --- | --- |
| CC(C)CNc1nccc(-c2cnc3sc(Cl)cn3c2=O)n1 | 2.6 |
| Cc1nnc(C2CCN(C(=O)c3ccc4[nH]ccc4c3)CC2)s1 | -5.64 |
| CC(C)(C)n1ncc2c(=O)n(CC(=O)NCc3ccccc3)cnc21 | 84.3 |
| Cc1ccc(Cl)c(NC(=O)c2cccc(CN3CC[C@H](O)C3)c2)c1 | 43.9 |
| Cc1ccc2c(n1)N(CC1CC1)CCN(Cc1cnn(C)c1)C2 | 55.4 |
| CSc1cc2c(cc1NC(=O)NCC(=O)N(C)C)OCCO2 | 35.9 |
| Cn1cnc(S(=O)(=O)N2CC3(CCN(CC4CC4)C3)C2)c1 | 67.5 |
| Cc1nc(C)n(CC2CCCN2Cc2ncc(C(C)(C)C)o2)n1 (configuration not stated) | 63.5 |
| COc1cc(C)sc1C(=O)N1CCCCC1c1ccccn1 (configuration not stated) | 47.7 |
| Cc1cnn(CC2CCCN2C(=O)CCCc2nc(C)no2)c1 (configuration not stated) | -45.8 |
| CCC1(C)Cc2ccccc2-c2nc(NCCCO)nc(O)c21 (configuration not stated) | 28.4 |
| CCOc1ccccc1N1CCN(C(=O)c2cc[nH]n2)CC1 | 44.1 |
| CN(Cc1nc2ccccc2o1)CC1CCCN1c1cccnn1 (configuration not stated) | 55 |
| COc1cc(CNc2nc(N3CCOCC3)ns2)cc(OC)c1OC | 8.05 |
| Cc1nc(CN2CCC(c3ccnn3CCO)CC2)oc1C | -12.2 |
| CC1CCN(CC(O)CNc2ccc(Cl)cn2)CC1 (configuration not stated) | 35.6 |
| CCc1cnc(CN(C)C2CCN(CC3CCC3)C2)o1 (configuration not stated) | -0.532 |
| CN(Cc1cnn(C)c1)C(=O)NCC1CCS(=O)(=O)C1 (configuration not stated) | -22.3 |
| CC(=O)Nc1cccc(OCCNC(=O)N(C)Cc2ccco2)c1 | -52.9 |
| CC(C)(C)c1nnc(CNc2cc(F)ccc2OCC2CCCO2)o1 (configuration not stated) | 35.5 |
| CNC(=O)c1nc(COc2c(C)occc2=O)no1 | -11.9 |
| OCC(CO)N1CCC(c2nccnc2Nc2cnccn2)CC1 | -42.9 |

| SMILES | INHIBITION [%] |
| --- | --- |
| CCc1nccn1C1CCCN(C(=O)c2ccc3c(c2)nnn3C)C1 (configuration not stated) | 12.7 |
| Cn1ccnc1C1CCN(S(=O)(=O)c2ccc3c(c2)OCCO3)CC1 | 35.1 |
| CC(C)NC(=O)NC[C@H]1OC[C@@H](NCc2ccc(S(C)(=O)=O)cc2)[C@@H]1O | 49.5 |
| Cc1cc(OCc2ccc(C(=O)O)s2)ccc1Cl | -61.9 |
| COc1ccc2c(c1)CN(C)C(=O)CCN2CC(O)C(F)(F)F (configuration not stated) | -8.04 |
| COCC(=O)N1C[C@@H](O)[C@H](N2CCN(c3ccccc3)CC2)C1 | 12.39 |
| CC(=O)Nc1ccc(Oc2cccc(CN3CCCC3)c2)cc1 | 27.9 |
| c1cc(C2CCN(c3cncnc3)CC2)ccn1 | 39.6 |
| N#CCCN(Cc1cccnc1)C(=O)c1ccc(-n2cnnn2)cc1 | 18.6 |
| c1ccc(NC[C@@H]2CCC[C@@H]3CN(Cc4csnn4)C[C@@H]32)nc1 | 15.9 |
| CCc1ccc(NC(=O)C2OC(c3cccs3)=NN2C(C)=O)cc1 (configuration not stated) | 52.1 |
| O=C(NCC1Cn2nnc(-c3ccncc3)c2CO1)c1ccc[nH]1 (configuration not stated) | 31.4 |
| O=C(O)[C@H]1OCC(=O)N(Cc2cccc(Cl)c2)[C@@H]1c1ccccc1 | 22 |
| CNc1cc(C2CN(Cc3scnc3C)CCO2)nc(C)n1 (configuration not stated) | -26.2 |
| O=C(c1ccsc1)N1C[C@@H]2C[C@@H](c3nnc(C4CC4)o3)O[C@@H]2C1 | -31.6 |
| C[C@@H]1CN(CC(=O)NCc2ccccn2)C[C@]1(C)O | 19.8 |
| Cn1nc2c(cc1=O)CN(c1ncnc3ccsc13)CC2 | 34.6 |
| COCCCN1Cc2cccc(NC(=O)c3ccccc3C)c2C1 | 40.6 |
| COCCNC(=O)[C@H]1CN(Cc2cccs2)C[C@H]2OCC[C@@H]12 | 43.9 |
